The supplement of paper PMC10849652
The full data set covers some 7,900 targets. This sample favours those with a hit. About 0.6% of all pairs of compound and target were hits.

compound: c1cn2cc(-c3ccc4cn[nH]c4c3)nc(Nc3ccc(N4CCOCC4)cc3)c2n1 [entospletinib]; assay: log2 fold change, soluble protein after heating vs DMSO (PISA); higher = thermal stabilisation; K562 cells, 10 uM, 30 min; active = over 0.2 and 3.5 SD of the protein, either way, in both replicates (recomputed)
How it was run: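 Thermal stability values are relative to control samples and come from duplicates. They are expressed as log2 fold changes. For measurement, K562 cells (2×10^6 cells/mL) received 10 μM compound for 30 min, and aliquots were heated for 3 min over 48°C-58°C, pooled, and extracted at 4°C in PBS with 0.5% NP-40. Soluble protein, the supernatant after 21,000xg for 90 min, was quantified by TMTpro 16plex LC-MS/MS with equalised channel sums.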

Chain of UniProt Q96T23 (Q96T23 whole entry, looked up): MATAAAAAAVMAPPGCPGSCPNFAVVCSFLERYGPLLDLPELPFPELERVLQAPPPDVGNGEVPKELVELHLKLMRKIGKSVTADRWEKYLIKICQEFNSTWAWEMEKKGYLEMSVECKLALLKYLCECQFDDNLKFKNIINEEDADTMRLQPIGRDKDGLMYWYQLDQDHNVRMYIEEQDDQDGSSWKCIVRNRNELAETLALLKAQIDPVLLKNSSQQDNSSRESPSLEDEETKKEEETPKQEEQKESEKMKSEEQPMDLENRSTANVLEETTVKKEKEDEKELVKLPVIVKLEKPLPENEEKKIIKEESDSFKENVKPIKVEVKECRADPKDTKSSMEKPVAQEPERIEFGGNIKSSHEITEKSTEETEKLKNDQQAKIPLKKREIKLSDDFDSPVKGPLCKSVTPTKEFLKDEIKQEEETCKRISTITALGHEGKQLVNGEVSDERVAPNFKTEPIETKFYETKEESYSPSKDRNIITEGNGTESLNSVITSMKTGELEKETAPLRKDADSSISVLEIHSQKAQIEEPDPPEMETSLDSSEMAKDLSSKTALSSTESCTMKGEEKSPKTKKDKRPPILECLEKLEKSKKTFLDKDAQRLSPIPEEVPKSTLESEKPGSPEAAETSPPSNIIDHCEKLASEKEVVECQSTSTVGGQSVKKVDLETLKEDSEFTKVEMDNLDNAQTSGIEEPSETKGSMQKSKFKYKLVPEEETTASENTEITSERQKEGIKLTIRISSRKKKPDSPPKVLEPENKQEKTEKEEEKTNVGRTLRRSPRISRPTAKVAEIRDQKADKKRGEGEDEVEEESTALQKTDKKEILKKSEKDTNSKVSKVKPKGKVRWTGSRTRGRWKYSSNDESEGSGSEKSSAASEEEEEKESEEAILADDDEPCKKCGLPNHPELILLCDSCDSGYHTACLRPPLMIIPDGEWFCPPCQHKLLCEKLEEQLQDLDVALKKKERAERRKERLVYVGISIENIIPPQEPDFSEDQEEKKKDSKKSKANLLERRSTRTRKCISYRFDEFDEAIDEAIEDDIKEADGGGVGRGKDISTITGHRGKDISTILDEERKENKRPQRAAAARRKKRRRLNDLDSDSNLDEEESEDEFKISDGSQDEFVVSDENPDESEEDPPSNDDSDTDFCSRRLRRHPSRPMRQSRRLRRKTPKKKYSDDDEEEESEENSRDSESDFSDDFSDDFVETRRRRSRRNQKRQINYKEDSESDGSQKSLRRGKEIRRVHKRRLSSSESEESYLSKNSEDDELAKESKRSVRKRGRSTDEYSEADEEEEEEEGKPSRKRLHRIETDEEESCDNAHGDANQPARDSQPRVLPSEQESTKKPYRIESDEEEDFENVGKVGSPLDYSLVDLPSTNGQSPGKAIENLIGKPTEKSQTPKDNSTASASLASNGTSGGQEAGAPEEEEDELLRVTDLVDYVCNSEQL
Chain of UniProt Q99961 (Q99961 whole entry, looked up): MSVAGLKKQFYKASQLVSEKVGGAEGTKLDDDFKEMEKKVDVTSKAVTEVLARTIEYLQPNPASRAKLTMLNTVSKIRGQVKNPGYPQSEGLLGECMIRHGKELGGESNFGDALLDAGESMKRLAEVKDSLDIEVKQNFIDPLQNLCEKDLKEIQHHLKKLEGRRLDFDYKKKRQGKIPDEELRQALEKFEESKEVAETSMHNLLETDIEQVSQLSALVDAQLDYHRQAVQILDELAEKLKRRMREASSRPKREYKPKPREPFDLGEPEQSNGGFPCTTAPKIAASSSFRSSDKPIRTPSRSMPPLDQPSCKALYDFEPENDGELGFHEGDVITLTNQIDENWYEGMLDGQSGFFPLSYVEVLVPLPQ
Chain of UniProt Q15382 (Q15382 whole entry, looked up): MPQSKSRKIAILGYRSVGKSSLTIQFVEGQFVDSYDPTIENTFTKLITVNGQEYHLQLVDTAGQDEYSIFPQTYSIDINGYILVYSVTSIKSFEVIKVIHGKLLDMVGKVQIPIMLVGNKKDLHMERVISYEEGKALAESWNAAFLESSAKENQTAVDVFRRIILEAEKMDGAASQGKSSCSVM
Chain of UniProt Q14151 (Q14151 whole entry, looked up): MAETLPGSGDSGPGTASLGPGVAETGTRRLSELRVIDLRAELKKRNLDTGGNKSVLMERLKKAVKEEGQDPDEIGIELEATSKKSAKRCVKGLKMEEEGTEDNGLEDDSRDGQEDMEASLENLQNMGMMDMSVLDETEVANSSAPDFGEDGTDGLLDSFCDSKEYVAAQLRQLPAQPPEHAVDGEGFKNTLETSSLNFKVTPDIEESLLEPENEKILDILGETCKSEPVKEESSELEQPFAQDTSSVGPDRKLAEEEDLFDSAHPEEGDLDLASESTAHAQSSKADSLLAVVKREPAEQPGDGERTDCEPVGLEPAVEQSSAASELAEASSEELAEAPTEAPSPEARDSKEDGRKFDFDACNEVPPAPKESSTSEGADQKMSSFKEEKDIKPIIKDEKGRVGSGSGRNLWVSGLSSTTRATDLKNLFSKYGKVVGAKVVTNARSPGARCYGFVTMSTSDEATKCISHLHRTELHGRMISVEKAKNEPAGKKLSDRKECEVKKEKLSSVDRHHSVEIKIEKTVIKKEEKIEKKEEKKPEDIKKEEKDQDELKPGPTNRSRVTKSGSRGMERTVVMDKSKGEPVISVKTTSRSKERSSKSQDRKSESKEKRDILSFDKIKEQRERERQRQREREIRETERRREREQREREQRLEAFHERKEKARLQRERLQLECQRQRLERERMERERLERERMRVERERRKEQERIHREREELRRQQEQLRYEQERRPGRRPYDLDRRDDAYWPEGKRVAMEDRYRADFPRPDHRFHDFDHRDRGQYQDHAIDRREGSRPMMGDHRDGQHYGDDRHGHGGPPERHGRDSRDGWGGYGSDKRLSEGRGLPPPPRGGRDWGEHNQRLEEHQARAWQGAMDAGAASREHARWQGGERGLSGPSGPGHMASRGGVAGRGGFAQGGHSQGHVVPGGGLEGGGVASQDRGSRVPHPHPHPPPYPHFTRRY
Chain of UniProt Q96EE3 (Q96EE3 whole entry, looked up): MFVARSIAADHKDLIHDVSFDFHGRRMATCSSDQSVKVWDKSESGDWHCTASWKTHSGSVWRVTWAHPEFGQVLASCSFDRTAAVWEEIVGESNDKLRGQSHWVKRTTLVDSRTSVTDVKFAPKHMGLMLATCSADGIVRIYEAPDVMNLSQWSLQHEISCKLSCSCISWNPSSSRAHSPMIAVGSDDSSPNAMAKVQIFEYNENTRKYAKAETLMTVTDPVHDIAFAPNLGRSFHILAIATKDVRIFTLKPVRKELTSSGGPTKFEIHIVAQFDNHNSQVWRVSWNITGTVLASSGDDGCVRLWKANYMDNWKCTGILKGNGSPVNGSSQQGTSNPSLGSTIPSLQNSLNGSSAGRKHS
Chain of UniProt O00767 (O00767 whole entry, looked up): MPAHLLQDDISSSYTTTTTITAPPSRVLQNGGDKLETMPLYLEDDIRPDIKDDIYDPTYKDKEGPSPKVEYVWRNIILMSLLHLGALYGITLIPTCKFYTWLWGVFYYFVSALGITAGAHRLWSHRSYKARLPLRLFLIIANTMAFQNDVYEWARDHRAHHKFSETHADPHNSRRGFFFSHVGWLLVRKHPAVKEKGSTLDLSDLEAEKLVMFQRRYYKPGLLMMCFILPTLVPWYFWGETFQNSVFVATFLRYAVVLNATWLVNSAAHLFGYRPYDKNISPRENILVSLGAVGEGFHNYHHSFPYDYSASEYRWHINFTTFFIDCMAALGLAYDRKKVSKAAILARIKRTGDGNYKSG
Chain of UniProt Q8IZQ5 (Q8IZQ5 whole entry, looked up): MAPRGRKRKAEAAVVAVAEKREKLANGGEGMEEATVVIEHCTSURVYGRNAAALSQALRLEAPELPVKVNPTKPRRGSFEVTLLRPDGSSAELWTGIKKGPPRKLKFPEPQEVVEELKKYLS
Chain of UniProt Q96ER3 (Q96ER3 whole entry, looked up): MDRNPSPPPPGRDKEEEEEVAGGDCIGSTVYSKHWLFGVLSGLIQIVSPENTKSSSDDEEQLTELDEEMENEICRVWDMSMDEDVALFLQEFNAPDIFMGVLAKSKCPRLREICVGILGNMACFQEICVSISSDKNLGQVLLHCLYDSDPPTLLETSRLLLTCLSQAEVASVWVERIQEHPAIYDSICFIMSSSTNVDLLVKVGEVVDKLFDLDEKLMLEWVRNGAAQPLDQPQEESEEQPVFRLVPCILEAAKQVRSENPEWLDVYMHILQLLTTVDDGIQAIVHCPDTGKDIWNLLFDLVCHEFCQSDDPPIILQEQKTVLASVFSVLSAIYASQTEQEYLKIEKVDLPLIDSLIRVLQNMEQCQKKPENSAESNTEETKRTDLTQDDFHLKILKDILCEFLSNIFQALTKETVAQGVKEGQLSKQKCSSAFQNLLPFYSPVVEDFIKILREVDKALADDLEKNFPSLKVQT
Chain of UniProt Q5TA31 (Q5TA31 whole entry, looked up): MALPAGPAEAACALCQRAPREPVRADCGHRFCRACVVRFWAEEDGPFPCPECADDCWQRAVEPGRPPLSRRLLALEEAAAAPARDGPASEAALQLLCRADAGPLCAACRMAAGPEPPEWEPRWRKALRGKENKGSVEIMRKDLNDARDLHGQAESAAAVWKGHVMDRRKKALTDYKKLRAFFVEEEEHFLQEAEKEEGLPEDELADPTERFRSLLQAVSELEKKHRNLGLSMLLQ
Chain of UniProt Q9BWJ5 (Q9BWJ5 whole entry, looked up): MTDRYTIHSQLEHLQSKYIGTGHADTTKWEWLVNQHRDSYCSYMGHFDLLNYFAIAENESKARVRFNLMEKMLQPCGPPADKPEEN
Chain of UniProt Q9H4P4 (Q9H4P4 whole entry, looked up): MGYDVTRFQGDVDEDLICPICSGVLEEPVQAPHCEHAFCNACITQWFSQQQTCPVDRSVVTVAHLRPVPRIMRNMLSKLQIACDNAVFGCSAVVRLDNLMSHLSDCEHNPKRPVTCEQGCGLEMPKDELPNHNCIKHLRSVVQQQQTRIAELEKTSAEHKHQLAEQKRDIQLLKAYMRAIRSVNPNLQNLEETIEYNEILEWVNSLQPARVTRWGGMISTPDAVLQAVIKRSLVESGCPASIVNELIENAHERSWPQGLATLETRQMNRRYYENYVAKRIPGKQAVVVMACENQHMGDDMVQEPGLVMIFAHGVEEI

log2 fold change, inactive:
RAF1 isoform 2 (UniProt P04049) -0.007, RPP14 (UniProt O95059) -0.066, RSF1 (UniProt Q96T23) 0.052, SCD (UniProt O00767) 0.023, SF3B5 (UniProt Q9BWJ5) 0.021, RNF41 (UniProt Q9H4P4) 0.044, SEH1L isoform 1 (UniProt Q96EE3) 0.007, RHEB (UniProt Q15382) -0.073, RBM4 (UniProt Q9BWF3) 0.077, RHOA (UniProt P61586) 0.054, RAC3 (UniProt P60763) 0.071, RCC1 isoform 2 (UniProt P18754) -0.022, RNPEP (UniProt Q9H4A4) 0.004, SAFB2 (UniProt Q14151) 0.05, SH3GL1 (UniProt Q99961) -0.008, RPA3 (UniProt P35244) -0.02, SELENOH (UniProt Q8IZQ5) -0.143, RNF187 (UniProt Q5TA31) 0.027, SCO2 (UniProt O43819) -0.118, RBIS (UniProt Q8N0T1) -0.031, SHROOM2 (UniProt Q13796) -0.173, RPS18 (UniProt P62269) 0.094, SAAL1 (UniProt Q96ER3) 0.093
